Assay results from PubChem BioAssay AID504773 (Broad Institute, 2011).
Measured potencies and affinities stand elsewhere. Unmarked numbers belong to inactive results.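 Rule for the calls: active = polarization signal falls with dose and the fitted half-maximal concentration is at or below ten times the sample's top valid dose; inconclusive = flat curve at 30 to 70% inhibition, or poor fit; inactive = signal rises, flat within 30%, or potency beyond limit.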

The compounds below were run against Golgi-associated PDZ and coiled-coil motif-containing protein (Homo sapiens) (UniProt Q9HD26) (assay: CAL PDZ peptide-binding inhibitors, dose response, biochemical, fluorescence polarization, Cerulean-tagged CAL PDZ, cherry-picks (AID 504773;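 note: 0% = DMSO neutral wells and -100% = excess unlabeled competitor peptide wells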)). Settings: 1 h; series mostly up to 50 µM; activity change, negative = inhibition: at the top concentration.

| SMILES | activity change, negative = inhibition [%] |
| --- | --- |
| CCN(CC)CCn1c(SCC(=O)NCc2ccccc2)nc2c(sc3ccccc32)c1=O | 7.36 |
| CCc1ccc(C2CC(=O)N(c3cccc(F)c3)C3=C2C(=O)OC3)cc1 (configuration not stated) | 19.7 |
| COCCCNC(=O)c1cc(S(=O)(=O)N2CCOCC2)ccc1SCc1cccc(OC)c1OC | -5.41 |
| COc1ccc(NC(=O)c2cnn(-c3ccccc3)c2C)c(OC)c1 | -23.8 |
| CC(=O)N1CCN(c2ccc(NC(=O)C(c3ccccc3)c3ccccc3)cc2)CC1 | 9.33 |
| O=C(NC1(C(F)(F)F)NC(=O)N(C2CCCCC2)C1=O)C1CC1 (configuration not stated) | -4.96 |
| CC(=O)N1N=C(c2ccccc2)CC1c1ccccc1 (configuration not stated) | -9.8 |
| O=C(NNS(=O)(=O)c1ccc(Cl)cc1)c1cccs1 | 20.6 |
| CCN(CC(=O)Nc1cc(Cl)cc(Cl)c1)CC(=O)NC1CCS(=O)(=O)C1 (configuration not stated) | -16.5 |
| Cc1cc(SC2CCOC2=O)nc2ccccc12 (configuration not stated) | 6.41 |
| Cc1nc2ccc(Br)cn2c1C(=O)N/N=C\c1ccc(C(C)C)cc1 | -21 |
| CCOc1ccc(C2=Nn3c(nnc3-c3ccco3)SC2)cc1 | 1 |
| Cc1cc(/C=C2\SC(=O)N(C)C2=O)c(C)n1-c1ccc(O)cc1 | 7.87 |
| COc1ccc(CN2CN(C3CCCC3)CSC2=S)cc1 | 13.8 |
| CCOc1ccccc1CN1CCC(n2nccc2NC(=O)C2CCCC2)CC1 | 6.47 |
| Cc1cc(C(=O)Nc2ccccc2Cl)c2ccccc2n1 | -11.2 |
| CC12CNCC(C)(CN(C3(O)C(=O)Nc4ccc(Br)cc43)C1)C2=O (configuration not stated) | 13.4 |
| COc1ccc(Cl)cc1C(=O)Nc1ccc2c(c1)OCCO2 | 6 |
| Cc1ccc2nc(NCc3ccc(F)cc3)c3nncn3c2c1 | 4.85 |

| SMILES | activity change, negative = inhibition [%] |
| --- | --- |
| COc1ccc(C(C)=O)cc1COC(=O)CNC(=O)c1ccccc1F | -10.4 |
| COc1ccccc1NC(=O)c1c([N+](=O)[O-])cnn1C | 25.3 |
| O=C(CSc1nccc(=O)[nH]1)Nc1ccc(Oc2ccccc2)cc1 | -22.5 |
| Cc1cc(C)nc(CCNC(=O)c2cc(COc3c(C)cccc3C)on2)n1 | 17.2 |
| O=C(COC(=O)CNC(=O)c1cccc([N+](=O)[O-])c1)NCc1ccco1 | 9.03 |
| CCOC(=O)C1(Cc2cccc(Cl)c2)CCCN(C(=O)c2cccc(C)n2)C1 (configuration not stated) | 22.9 |
| CC1CCC(NS(=O)(=O)c2ccc3c(c2)n(C)c(=O)c(=O)n3C)CC1 (configuration not stated) | 13.3 |
| O=C(COC(=O)c1cccnc1Cl)Nc1ccc2c(c1)OCO2 | 2.18 |
| COc1cc(C(=O)NC(C)CCc2ccccc2)cc(OC)c1OC (configuration not stated) | 22.9 |
| C=CCNC(=S)Nc1ccc(C)c(S(=O)(=O)N2CCCCC2)c1 | -15.4 |
| CC1Cc2ccccc2N1C(=O)CNc1ccccc1N1CCCCC1 (configuration not stated) | 11.6 |
| NC(=O)C1CCN(c2ncccc2[N+](=O)[O-])CC1 | -12.7 |
| O=C(CCCn1c(=S)[nH]c2cc3c(cc2c1=O)OCO3)N1CCN(c2ccc(Cl)cc2)CC1 | 16.6 |
| C/C(=C/c1ccccc1)C(=O)N1CCN(c2ccccc2)CC1 | 10.4 |
| Cc1ccc(C(=O)Nc2ccccc2)cc1S(=O)(=O)N1CCN(C)CC1 | 18.7 |
| Cc1ccc(-c2nnn(CC(=O)N(CCN3CCOCC3)C(C(=O)NC(C)(C)C)c3ccc(C)o3)n2)cc1 (configuration not stated) | 7.03 |
| Fc1ccc(-n2c(-c3ccc4ccccc4n3)n[nH]c2=S)cc1Cl | -6.43 |
| CCOc1ccc(N(CC(=O)N2CCN(Cc3ccccc3)CC2)S(C)(=O)=O)cc1 | -7.95 |
